22 molecules from PubChem BioAssay (NCATS) can be followed below.

The test system of one assay is MCC-13. Nature of the assay: qHTS assay to identify novel small-molecules to repurpose for Merkel cell carcinoma treatment (AID 1296009). Also: nearly all actives have a fitted effect of over 60% in size. Also: potency is read from the fitted curve at half-maximal effect. The note with it: MCC and control cell lines, CellTiter-Glo viability, 72 h; series mostly up to 46 µM. In outline: (§1)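 qHTS format: cells treated with library compounds in DMSO across 8 (NPC) or 11 (MIPE) concentrations. Readout after 72 hr at 37 degree celsius was CellTiter-Glo luminescence.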
A general note: Quantitative high-throughput screening tests each substance at several concentrations.

For the next assay, the system named is MCC-26. The assay is described as above. The following applies: MCC and control cell lines, CellTiter-Glo viability, 72 h; series mostly up to 46 µM. The procedure, abridged:
as §1
(ATP-based viability assays read luminescence as a measure of living cells.)

Another assay relates to MKL-1. Described as above. The following applies: MCC and control cell lines, CellTiter-Glo viability, 72 h; series mostly up to 46 µM. In outline:
as §1

In the next assay the test system is MKL-2. The description is as above. The note with it: MCC and control cell lines, CellTiter-Glo viability, 72 h; series mostly up to 46 µM. The procedure, abridged:
as §1

Another assay has as its system NIH3T3. The assay is described as above. The following applies: MCC and control cell lines, CellTiter-Glo viability, 72 h. In outline: as §1
A further assay relates to UISO. The assay is described as above. The following applies: MCC and control cell lines, CellTiter-Glo viability, 72 h; series mostly up to 46 µM. In outline: as §1
The next assay concerns WaGa. The assay is described as above. The note with it: MCC and control cell lines, CellTiter-Glo viability, 72 h; series mostly up to 46 µM. In outline: as §1
The subject of another assay is C33A. In words: Primary qHTS to identify gynecologic anti-cancer compounds using libraries of approved drugs and bioactive compounds (AID 1345084). Also: nearly all actives have a fitted effect of over 55% in size. The note with it: Gynecologic cancer cell panel viability, ATPlite luminescence, 48 h; series mostly up to 57.5 µM. In outline:
(§2)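 48 h compound exposure at 37 C, 5% CO2; five-point qHTS. ATPlite luminescence readout of cell ATP.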

In a further assay the test system is CASKI. The description is as above. The note with it: Gynecologic cancer cell panel viability, ATPlite luminescence, 48 h; series mostly up to 57.5 µM. In outline: as §2
The test system of a further assay is CAOV3. The assay is described as above. The note with it: Gynecologic cancer cell panel viability, ATPlite luminescence, 48 h; series mostly up to 57.5 µM. The procedure, abridged:
as §2

Where [1] appears, read: at 44.8 µM (top of the series) unless noted.

Molecules are shown by their SMILES. “And” between values parts separate entries of the source, which are not always exact repeats. Equal entries are not always repeated. Records with an inconclusive call do not appear. Where a structure was tested more than once in an assay, its records may differ in their call. A number with no mark means an inactive call. The source made the active and inactive calls. Calls follow the shape of the dose curve; as a rule, active = well fitted curve in the direction sought with a large enough effect; inconclusive = small, poorly fitted or top-dose-only effect, or another doubt; inactive = no such curve, though single readings can be large; an effect the other way counts as inactive or inconclusive.
% is scaled to controls: 0 for no effect and ±100 for the full control effect.

For the molecule `COc1cc2c(cc1OC)C1CC(=O)C(CC(C)C)CN1CC2` (configuration not stated), the Potency result in the assay with MCC-13, in the assay on MCC-26, in the assay with MKL-1, in the assay on MKL-2, in the assay with UISO and in the assay on WaGa was “inactive” throughout. The call with NIH3T3 (setting [1]) was inactive.
Turning to `CNC[C@H](O)c1ccc(O)c(O)c1`, the Potency entry in the assay on MCC-13, in the assay with MCC-26, in the assay on MKL-1, with MKL-2, in the assay on UISO and in the assay on WaGa was “inactive” throughout. The Potency entry in the assay on C33A and in the assay with CASKI was “inactive” throughout. The molecule was classed as inactive in the assay on NIH3T3 (at 17.4 µM (top of the series)) and in the assay with NIH3T3 (at 92 µM (top of the series)).
On to `Nc1ccn([C@@H]2O[C@H](CO)[C@@H](O)C2O)c(=O)n1` (some centres not stated), for which the Potency entry in the assay with MCC-13, in the assay with MCC-26, in the assay on MKL-1, in the assay with MKL-2, with UISO and in the assay with WaGa was “inactive” each time. Besides, the molecule was called inactive with NIH3T3 (setting [1]).
Take `COc1ccccc1N1CCN(CCN(C(=O)C2CCCCC2)c2ccccn2)CC1`: the Potency result with MCC-13, with MCC-26, in the assay with MKL-1, with MKL-2, in the assay on UISO and in the assay on WaGa was “inactive” in each case. The Potency result with C33A and in the assay with CASKI was “inactive” each time. Moreover, the molecule was called inactive with NIH3T3 (setting [1]).
Consider `CCN(CCO)CCCC(C)Nc1ccnc2cc(Cl)ccc12` (configuration not stated), for which the Potency entry with MCC-13, in the assay on MCC-26, in the assay with MKL-2 and in the assay on UISO was “inactive” in each case. The Potency in the assay on MKL-1 was 3.72 µM (active); in the assay with WaGa, 2.35 µM (active). Moreover, the activity change, negative = cytotoxicity with MKL-1 is 15.4% [at 4.84 µM]; with WaGa, 15.3% [at 4.84 µM]; in the assay on C33A it was 4.86% [at 6.55 µM] and 0.75% [at 6.55 µM]; in the assay with CAOV3, 21.3% [at 6.55 µM] and 5.51% [at 6.55 µM]; with CASKI, 22.4% [at 6.55 µM] and 10.4% [at 6.55 µM]. Also, the outcome with NIH3T3 (setting [1]) is “inactive [at 4.96 µM]”.
`CCC1=C(C)CN(C(=O)NCCc2ccc(S(=O)(=O)NC(=O)NC3CCC(C)CC3)cc2)C1=O` (configuration not stated): the Potency entry with MCC-13, in the assay with MCC-26, in the assay with MKL-1, in the assay with MKL-2, with UISO and with WaGa was “inactive” in each case. Moreover, the Potency entry in the assay with C33A, in the assay with CAOV3 and with CASKI was “inactive” in each case. In addition, the molecule was called inactive with NIH3T3 (setting [1]).
Regarding `CCOC(=O)c1c(C)n(C)c2ccc(O)cc12`, the Potency entry with MCC-13, in the assay with MCC-26, in the assay on MKL-1, with MKL-2, in the assay on UISO and in the assay on WaGa was “inactive” in each case. Also, the Potency result in the assay with C33A, with CAOV3 and with CASKI was “inactive” in each case. Moreover, the call with NIH3T3 (setting [1]) was inactive.
For `O=C(O)c1cccnc1Nc1cccc(C(F)(F)F)c1`, the Potency entry in the assay with MCC-13, with MCC-26, with MKL-1, in the assay with MKL-2, in the assay with UISO and in the assay on WaGa was “inactive” each time. The Potency result with C33A, in the assay with CAOV3 and in the assay with CASKI was “inactive” in each case. The molecule was called inactive with NIH3T3 (setting [1]).
Consider `Cc1cc2c(s1)Nc1ccccc1N=C2N1CCN(C)CC1`, for which the Potency result in the assay on MCC-13, in the assay on MCC-26, in the assay with MKL-1, in the assay with MKL-2, in the assay on UISO and in the assay on WaGa was “inactive” throughout. Further, the Potency result with C33A and in the assay with CASKI was “inactive” throughout. For the same molecule, the call in the assay on NIH3T3 (setting [1]) was inactive.
For the molecule `COc1cc(OC)c(C(=O)CCCN2CCCC2)c(OC)c1`, the Potency entry in the assay with MCC-13, in the assay with MCC-26, in the assay on MKL-1, with MKL-2, with UISO and in the assay on WaGa was “inactive” each time. Besides, the Potency result with C33A and in the assay on CASKI was “inactive” throughout. In the assay on NIH3T3 (setting [1]), the molecule was called inactive.
`O=C(CS(=O)Cc1ccco1)NCC=CCOc1cc(CN2CCCCC2)ccn1` (configuration not stated): the Potency result in the assay on MCC-13, in the assay with MCC-26, in the assay with MKL-1, with MKL-2, with UISO and with WaGa was “inactive” in each case. For the same molecule, the call with NIH3T3 (setting [1]) was inactive.
For `CN(c1nccc(=O)[nH]1)C1CCN(c2nc3ccccc3n2Cc2ccc(F)cc2)CC1`, the Potency result with MCC-13, in the assay with MCC-26, in the assay on MKL-1, in the assay on MKL-2, with UISO and in the assay with WaGa was “inactive” each time. For the same molecule, the Potency result in the assay with C33A and in the assay with CASKI was “inactive” in each case. Moreover, the molecule was called inactive in the assay on NIH3T3 (setting [1]).
`CCOC(=O)C1=C[C@@H](OC(CC)CC)[C@H](NC(C)=O)[C@@H](N)C1`: the Potency entry with MCC-13, in the assay on MCC-26, in the assay with MKL-1, with MKL-2, in the assay on UISO and in the assay on WaGa was “inactive” throughout. Further, in the assay with NIH3T3 (setting [1]), the outcome was inactive.
With `CNC[C@@H](O)[C@@H](O)[C@H](O)[C@H](O)CO`, the Potency entry with MCC-13, with MCC-26, with MKL-1, in the assay with MKL-2, with UISO and with WaGa was “inactive” in each case. In addition, in the assay with NIH3T3 (setting [1]), the outcome was inactive.
`Nc1nc(OCc2ccccc2)c2[nH]cnc2n1`: the Potency result in the assay on MCC-13, in the assay on MCC-26, in the assay with MKL-1, with MKL-2, in the assay with UISO and with WaGa was “inactive” each time. For the same molecule, the outcome with NIH3T3 (setting [1]) was inactive.
Turning to `O=C(O)CCNC(=O)c1ccc(N=Nc2ccc(O)c(C(=O)O)c2)cc1`, the Potency result with MCC-13, in the assay with MCC-26, in the assay with MKL-1, in the assay on MKL-2, in the assay with UISO and in the assay with WaGa was “inactive” throughout. The Potency result with C33A, in the assay with CAOV3 and with CASKI was “inactive” each time. Also, in the assay with NIH3T3 (setting [1]), the molecule was classed as inactive.
In the case of `C[C@H](Cn1cnc2c(N)ncnc21)OCP(=O)(O)O`, the Potency result with MCC-13, in the assay with MCC-26, in the assay with MKL-1, in the assay with MKL-2, with UISO and in the assay on WaGa was “inactive” each time. In addition, the molecule was classed as inactive in the assay with NIH3T3 (setting [1]).
`Cc1nc(-c2ccc(OCC(C)C)c(C#N)c2)sc1C(=O)O`: the Potency result in the assay on MCC-13, in the assay with MCC-26, in the assay with MKL-1, in the assay with MKL-2, in the assay with UISO and in the assay with WaGa was “inactive” in each case. The Potency result in the assay on C33A was “inactive”. For the same molecule, the call with NIH3T3 (setting [1]) was inactive.
With `CCC(C)(Oc1ccc(C2(c3ccc(OC(C)(CC)C(=O)O)cc3)CCCCC2)cc1)C(=O)O` (configuration not stated), the Potency result with MCC-13, in the assay with MCC-26, in the assay with MKL-1, with MKL-2, with UISO and with WaGa was “inactive” throughout. Besides, the Potency entry with C33A, in the assay with CAOV3 and in the assay with CASKI was “inactive” throughout. Moreover, the result with NIH3T3 (setting [1]) was inactive.
Turning to `COCCCOc1ccnc(CS(=O)c2nc3ccccc3[nH]2)c1C` (configuration not stated), the Potency entry in the assay with MCC-13, in the assay with MCC-26, in the assay with MKL-1, in the assay with MKL-2, in the assay on UISO and in the assay on WaGa was “inactive” in each case. Moreover, the Potency entry in the assay with C33A, with CAOV3 and with CASKI was “inactive” in each case. In the assay with NIH3T3 (setting [1]), the outcome was inactive.
In the case of `NNc1nncc2ccccc12`, the Potency entry in the assay with MCC-13, in the assay with MCC-26, in the assay with MKL-1, in the assay with MKL-2, in the assay on UISO and in the assay with WaGa was “inactive” in each case. Further, the Potency result in the assay with C33A, with CAOV3 and in the assay on CASKI was “inactive” each time. The outcome in the assay on NIH3T3 (setting [1]) is “inactive [at 17.4 µM]”.
On to `CC(C)c1ccc2c(c1)c(SC(C)(C)C)c(CC(C)(C)C(=O)O)n2Cc1ccc(Cl)cc1`, for which the Potency entry in the assay with MCC-13, with MCC-26, with MKL-1, with MKL-2, in the assay with UISO and in the assay on WaGa was “inactive” each time. Besides, in the assay on NIH3T3 (setting [1]), the molecule was called inactive.
